# According to the supplement of paper PMC12067093, “Discovery and optimisation of a covalent ligand for TRIM25 and its application to targeted protein ubiquitination” (Chemical Science, 2025):
# Of roughly 21,000 targets only a part is listed; those with the largest changes were picked by preference.
# Compound: Cc1cc(ccc1-c1ccccc1)C(=O)N1CCCN(CC1)C(=O)CCl [compound 10]
# Assay: probe-labelled cysteine peptide fold change vs DMSO (competition) (log2 fold change); higher = less target engagement (more negative = stronger competition)
# Conditions: 10 µM; THP-1; incubation time: 4 h
# 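Further: competitive profiling in live THP-1 cells: cysteine peptides tagged with an iodoacetamide desthiobiotin (IA-DTB) probe, intensity after compound treatment relative to DMSO-treated cells.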
row,Target,probe-labelled cysteine peptide fold change
1,MDN1_Q9NU22_3308_MDRLDNLTCHLLK (UniProt Q9NU22),-0.00667
2,MLST8_Q9BVC4_34_FWQAHSGICTR (UniProt Q9BVC4),-0.182
3,MAK16_Q9BXY0_39_NEYSLTGLCNR (UniProt Q9BXY0),0.173
4,LIMS1_P48059_193_MGVPICGACR (UniProt P48059),-0.104
5,MCMBP_Q9BTE3_325_LQHINPLLPACLNK (UniProt Q9BTE3),-0.451
6,LRRFIP1_Q32MZ4_456_CMVEVPQELETSTGHSLEK (UniProt Q32MZ4),-0.167
7,MGMT_P16455_145_GNPVPILIPCHR (UniProt P16455),-1.04
8,MYBBP1A_Q9BQG0_623_SPAESCDLLGDIQTCIR (UniProt Q9BQG0),-0.0385
9,MACF1_Q9UPN3_3109_EIACGAQSEPFPCMTPRPEGLHYQESDGK (UniProt Q9UPN3),-0.348
10,LRCH3_Q96II8_148_NQLSTLPVHLCNLPLK (UniProt Q96II8),0.138
11,LRCH4_O75427_283_GSALGDLAPSRPPSFSPCPAEDLFPGHR (UniProt O75427),-1.16
12,LTA4H_P09960_8_PEIVDTCSLASPASVCR (UniProt P09960),-0.129
13,MICALL1_Q8N3F8_597_GSSGPQPAKPCSGATPTPLLLVGDR (UniProt Q8N3F8),-0.17
14,MRPL53_Q96EL3_21_VQFCPFEK (UniProt Q96EL3),0.0106
15,MRC2_Q9UBG0_187_IYGSEEDLCALPYHEVYTIQGNSHGKPCTIPFK (UniProt Q9UBG0),-0.0343
16,MDN1_Q9NU22_2158_CLGEGGK (UniProt Q9NU22),-0.171
17,LYPLA1_O75608_144_LAGVTALSCWLPLR (UniProt O75608),0.21
18,MCU_Q8NE86_191_TLVQQLYTTLCIEQHQLNK (UniProt Q8NE86),0.0411
19,MED1_Q15648_135_VAHHGENPVSCPELVQQLR (UniProt Q15648),-0.0375

row,Target,probe-labelled cysteine peptide fold change
1,LIG3_P49916_929_KAADETLCQTK (UniProt P49916),-0.152
2,MORC3_Q14149_671_NDAVILPSCVEAEAK (UniProt Q14149),-0.296
3,MMTAG2_Q9BU76_103_EDFAEVCKR (UniProt Q9BU76),-0.168
4,LONP1_P36776_909_AGVTCIVLPAENKK (UniProt P36776),-0.00288
5,MCCC2_Q9HCC0_267_AATGEEVSAEDLGGADLHCRK (UniProt Q9HCC0),-0.591
6,MAK16_Q9BXY0_17_QFCSFK (UniProt Q9BXY0),-0.115
7,MDN1_Q9NU22_3195_ELLCQLLTSLHHFVGEGESK (UniProt Q9NU22),-0.696
8,MYD88_Q99836_168_FDAFICYCPSDIQFVQEMIR (UniProt Q99836),0.412
9,MRPL35_Q9NZE8_150_EFVFCNK (UniProt Q9NZE8),-0.362
10,MCM6_Q14566_158_THPVHPELVSGTFLCLDCQTVIRDVEQQFK (UniProt Q14566),0.0358
11,MPC2_O95563_54_WGLVCAGLADMARPAEK (UniProt O95563),-0.141
12,LRRC8A_Q8IWT6_768+776_GNRLECLPVELGECPLLK (UniProt Q8IWT6),-0.106
13,MMADHC_Q9H3L0_261+262_HLGFSVDDLGCCK (UniProt Q9H3L0),-0.412
14,MGAT2_Q10469_386_KTCRPSTQSAQIESLLNNNK (UniProt Q10469),-0.194
15,MCM4_P33991_328_IAEPSVCGR (UniProt P33991),0.0169
16,LILRB4_Q8NHJ6_330_SSPAADVQGENFCAAVK (UniProt Q8NHJ6),-0.385
17,MMADHC_Q9H3L0_261_HLGFSVDDLGCCK (UniProt Q9H3L0),-0.3
18,LSM2_Q9Y333_26_NDLSICGTLHSVDQYLNIK (UniProt Q9Y333),0.109

# Same assay, conditions: 50 µM; THP-1; incubation time: 4 h
row,Target,probe-labelled cysteine peptide fold change
1,MDN1_Q9NU22_3308_MDRLDNLTCHLLK (UniProt Q9NU22),-0.264
2,MLST8_Q9BVC4_34_FWQAHSGICTR (UniProt Q9BVC4),0.0338
3,MAK16_Q9BXY0_39_NEYSLTGLCNR (UniProt Q9BXY0),-0.348
4,LIMS1_P48059_193_MGVPICGACR (UniProt P48059),-0.269
5,MCMBP_Q9BTE3_325_LQHINPLLPACLNK (UniProt Q9BTE3),-1.87
6,LRRFIP1_Q32MZ4_456_CMVEVPQELETSTGHSLEK (UniProt Q32MZ4),-0.23
7,MGMT_P16455_145_GNPVPILIPCHR (UniProt P16455),-1.29
8,MYBBP1A_Q9BQG0_623_SPAESCDLLGDIQTCIR (UniProt Q9BQG0),-0.16
9,MACF1_Q9UPN3_3109_EIACGAQSEPFPCMTPRPEGLHYQESDGK (UniProt Q9UPN3),-0.619
10,LRCH3_Q96II8_148_NQLSTLPVHLCNLPLK (UniProt Q96II8),0.0632
11,LRCH4_O75427_283_GSALGDLAPSRPPSFSPCPAEDLFPGHR (UniProt O75427),-1.33
12,LTA4H_P09960_8_PEIVDTCSLASPASVCR (UniProt P09960),-0.324
13,MICALL1_Q8N3F8_597_GSSGPQPAKPCSGATPTPLLLVGDR (UniProt Q8N3F8),-0.459
14,MRPL53_Q96EL3_21_VQFCPFEK (UniProt Q96EL3),-0.103
15,MRC2_Q9UBG0_187_IYGSEEDLCALPYHEVYTIQGNSHGKPCTIPFK (UniProt Q9UBG0),-0.784
16,MDN1_Q9NU22_2158_CLGEGGK (UniProt Q9NU22),-1.54
17,LYPLA1_O75608_144_LAGVTALSCWLPLR (UniProt O75608),0.0595
18,MCU_Q8NE86_191_TLVQQLYTTLCIEQHQLNK (UniProt Q8NE86),-0.0406
19,MED1_Q15648_135_VAHHGENPVSCPELVQQLR (UniProt Q15648),-0.395

row,Target,probe-labelled cysteine peptide fold change
1,LIG3_P49916_929_KAADETLCQTK (UniProt P49916),-1.24
2,MORC3_Q14149_671_NDAVILPSCVEAEAK (UniProt Q14149),-0.0456
3,MMTAG2_Q9BU76_103_EDFAEVCKR (UniProt Q9BU76),-0.321
4,LONP1_P36776_909_AGVTCIVLPAENKK (UniProt P36776),-0.138
5,MCCC2_Q9HCC0_267_AATGEEVSAEDLGGADLHCRK (UniProt Q9HCC0),-1.49
6,MAK16_Q9BXY0_17_QFCSFK (UniProt Q9BXY0),-0.166
7,MDN1_Q9NU22_3195_ELLCQLLTSLHHFVGEGESK (UniProt Q9NU22),-1.2
8,MYD88_Q99836_168_FDAFICYCPSDIQFVQEMIR (UniProt Q99836),-1.05
9,MRPL35_Q9NZE8_150_EFVFCNK (UniProt Q9NZE8),-0.257
10,MCM6_Q14566_158_THPVHPELVSGTFLCLDCQTVIRDVEQQFK (UniProt Q14566),-0.522
11,MPC2_O95563_54_WGLVCAGLADMARPAEK (UniProt O95563),-1.31
12,LRRC8A_Q8IWT6_768+776_GNRLECLPVELGECPLLK (UniProt Q8IWT6),-0.0226
13,MMADHC_Q9H3L0_261+262_HLGFSVDDLGCCK (UniProt Q9H3L0),-1.16
14,MGAT2_Q10469_386_KTCRPSTQSAQIESLLNNNK (UniProt Q10469),-0.657
15,MCM4_P33991_328_IAEPSVCGR (UniProt P33991),-0.0125
16,LILRB4_Q8NHJ6_330_SSPAADVQGENFCAAVK (UniProt Q8NHJ6),-0.214
17,MMADHC_Q9H3L0_261_HLGFSVDDLGCCK (UniProt Q9H3L0),-1.27
18,LSM2_Q9Y333_26_NDLSICGTLHSVDQYLNIK (UniProt Q9Y333),0.253
